The list is not random: actives were taken first. Their share in the collection is about 4.3%.
uPA surface inh: qHTS for Inhibitors of Cell Surface uPA Generation. Potency, µM (series often up to 38.3 µM), for inactives: top-dose activity change, negative = inhibition, hits mostly inhibitors. AID 540303, 2011. actives 0.31% (n = 330,000). cell surface uPA generation assay, qHTS; active = well fitted inhibition curve with a large enough effect; inconclusive = small, poorly fitted or top-dose-only effect; inactive = no such curve, though single readings can be large or run the other way; tested in mouse RAW 264.7 cells; also: potency is read from the fitted curve at half-maximal effect; % is scaled to controls: 0 for no effect and ±100 for the full control effect; nearly all actives have a fitted effect of over 55% in size
MCF10A rereplic: A quantitative high throughput screen for small molecules that induce DNA re-replication in MCF 10a normal breast cells. MCF 10A DNA re-replication, Hoechst nuclear intensity, 48 h. Potency, µM (top dose mostly 46.1 µM), for inactives: at the top dose activity, positive = re-replication, actives largely listed as activators. actives 2.9% (n = 350,000). AID 624296, 2012; also: potency is read from the fitted curve at half-maximal effect; % of control where 0% means no effect; nearly all actives have a fitted effect of over 50% in size
Giardia kill: Small Molecules that selectively kill Giardia lamblia: qHTS; actives 0.15% (n = 340,000); Giardia lamblia trophozoite viability; activity change, % at 7.66 µM, hits read low; in the data active = activity change below about -80%; inconclusive = between about -30% and that limit;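 also: parasites exposed to compound for two days anaerobically before the ATP read; % is scaled to controls: 0 for no effect and ±100 for the full control effect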
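Luminescent ATP signal served as the viability read-out, measured 15-30 min after adding ATP detection reagent to trophozoites that had been incubated with compounds for 48 hrs at 37 deg C anaerobically at 100 cells/well.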
SW480 rereplic: A quantitative high throughput screen for small molecules that induce DNA re-replication in SW480 colon adenocarcinoma cells | AID 624297, 2012 | SW480 DNA re-replication, Hoechst DNA content imaging, 48 h | actives 1.8% (n = 340,000) | Potency, µM (series often up to 46.1 µM), for the others: at the highest dose re-replication activation, actives largely listed as activators; also: potency is read from the fitted curve at half-maximal effect; % of control where 0% means no effect; nearly all actives have a fitted effect of over 55% in size
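Image-based read-out: total Hoechst fluorescence of nuclei (405 nm excitation, 500-530 nm emission), with hits raising the fraction of high-intensity nuclei. SW480 colon cells incubated 48 hr with compounds at 37 C.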
Starred values were filed as active, the others as inactive; ? = inconclusive; / = no result shown. Unless noted, calls follow the shape of the dose curve; as a rule, active = well fitted activation curve with a large enough effect; inconclusive = small, poorly fitted or top-dose-only effect; inactive = no such curve, though single readings can be large or run the other way.

SMILES	uPA surface inh	MCF10A rereplic	Giardia kill	SW480 rereplic
CCCCN(CC)S(=O)(=O)c1ccc2c(c1)n(C)c(=O)c(=O)n2C	?	-4%	-17	-23%
CC1CCN(CCCC(=O)c2ccc(F)cc2)CC1	/	-3%	/	-4%
O=C(O)c1cc(-c2c[nH]c3ccccc23)nc2ccc3ccccc3c12	-9%	18%	?	1%
CCCC/C=C/[C@H](c1ccccc1)[C@H](CO)Cc1ccc2ccccc2c1	/	/	-14	/
CCN(CC)S(=O)(=O)c1ccc(N2CCOCC2)c(NC(=O)c2cccc3ccccc23)c1	-14%	3%	-10	5%
COc1ccc(CC2(CO)CCN(CC3=Cc4cc(Cl)ccc4OC3)CC2)cc1	-11%	23µM*	-22	?
CN(C)S(=O)(=O)c1ccc2c(c1)/C(=C/c1cc3c([nH]1)CCCC3)C(=O)N2	?	?	14	10µM*
CC(C)N1CCNCC1	6%	-2%	-3	-4%
COc1ccccc1N(C)S(=O)(=O)c1ccc(C(=O)N2CCCC(C(F)(F)F)C2)cc1 (centres undefined)	-1%	8%	1	4.6µM*
Cc1ccc(C(=O)N2CCN(c3cccc(Cl)c3)CC2)cc1C	-25%	18µM*	0	12µM*
O=C(CNC(=O)c1ccccc1F)OCC(=O)c1ccc(Cl)s1	2%	3%	17	-22%
O=C(CCl)NC(Cc1ccccc1)C(=O)OCC(=O)c1ccc(-c2ccccc2)cc1 (centres undefined)	-6%	16%	-9	-3%
CCN1C(=O)/C(=C/c2ccc(C)o2)N(C)C1=S	-6%	?	-5	18µM*
O=C(Nc1cccc(C(=O)Nc2ccc(Cl)cn2)c1)c1ccccc1	-7%	12%	-6	33%
Cc1ccc(S(=O)(=O)c2c(C)nn(C(C)(C)C)c2OC(=O)c2ccc(Br)o2)cc1	-6%	?	-21	-2%
CCOC(=O)c1sc(NC(=O)CSc2nc(C)cc(C)c2C#N)c(C#N)c1C	1%	2µM*	-1	-3%
CCOc1ccc(N2C(=O)CC(N(CCc3ccc(S(N)(=O)=O)cc3)C(C)=O)C2=O)cc1 (centres undefined)	4%	-8%	18	-90%
CCCCn1c(=O)nc2n(-c3ccccc3C)c3ccccc3cc-2c1=O	5%	1%	6	?
O=c1c2ccccc2nc(/C=C/c2ccc([N+](=O)[O-])cc2)n1CCCO	2%	15%	-6	3%
O=C(Nc1nc2c(F)cc(F)cc2s1)c1ccc([N+](=O)[O-])o1	-7%	12µM*	-86*	9.2µM*
COc1cc(/C=C/C(=O)N2CCC=CC2=O)cc(OC)c1OC	?	8.2µM*	11	?
CCc1ccc2c(c1)C1(NN=C(c3ccc(C)cc3)S1)C(=O)N2 (centres undefined)	-8%	6.5µM*	0	?
CC1(C)S[C@H]2C(NC(=O)[C@@H](N)c3ccc(O)cc3)C(=O)N2[C@@H]1C(=O)O (some centres undefined)	/	8%	/	8%
COc1cc(C2C(C#N)=C(N)N(Nc3ccccc3)C3=C2C(=O)CC(C)(C)C3)ccc1OCc1ccccc1 (centres undefined)	-5%	?	-3	26µM*
Cc1ccc(N2CC(C(=O)OCC(=O)c3ccc([N+](=O)[O-])cc3)CC2=O)cc1 (centres undefined)	2%	5%	-5	1%
SMILES	uPA surface inh	MCF10A rereplic	Giardia kill	SW480 rereplic
CN(Cc1ccc(N(C)C)cc1)C(=O)c1cc2ccccc2o1	/	16%	-14	0%
CCOC(=O)C1=C(CSc2nc(-c3ccccc3)ccc2C#N)OC(N)=C(C#N)C1c1ccccc1 (centres undefined)	0%	?	2	15µM*
CCCC(=O)N1CCN(c2ccc(NC(=O)c3ccc([N+](=O)[O-])o3)cc2Cl)CC1	-12%	1.8µM*	-82*	17%
CN(C)/N=N/c1nc[nH]c1C(N)=O	/	?	/	3%
Cc1cccc(C(=O)NNC(=O)c2c(O)c3ccccc3n(C)c2=O)c1	2%	?	7	-21%
CCN(CC)c1ccc(C(=C2C=CC(=[N+](CC)CC)C=C2)c2ccc(N(CC)CC)cc2)cc1	?	?	-4	21µM*
COCCSc1nc2c(c(=O)[nH]c(=O)n2C)n1CCCc1ccccc1	-24%	1.5µM*	29	6%
CC1CCc2c(sc(NC(=O)c3ccco3)c2C(=O)O)C1 (centres undefined)	-4%	0%	-18	-13%
CCOC(=O)CC(=O)CSc1nc(CC)c(C)cc1C#N	-2%	0%	22	23µM*
CCCCCCCCCCCCOCCCN	/	-3%	/	-7%
O=C(COc1ccc(Oc2ccccc2)cc1)NCc1cn2ccccc2n1	-8%	15µM*	1	?
Cc1occc(=O)c1OC(=O)Nc1ccc(Cl)c(Cl)c1	-3%	18µM*	-3	-10%
COc1cc(/C=N/NC(=O)CN(Cc2ccco2)S(=O)(=O)c2ccccc2)ccc1O	-3%	0%	-2	-3%
O=C1C=C(NCCN2CCOCC2)C(=O)c2cnccc21	/	?	/	10µM*
COc1ccc(CN(Cc2ccccc2)C(=O)c2ccco2)cc1COc1ccc(NC(C)=O)cc1	/	/	-21	/
Cc1ccc(-c2cc(C(=O)N/N=C/c3ccoc3)c3ccccc3n2)cc1	?	?	-24	?
CCCCCCOC(=O)c1cccnc1	/	-7%	/	-11%
Cc1ccsc1CNc1ncnc2ccc(-c3c(C)noc3C)cc12	-16%	5.8µM*	-21	-1%
Cc1cccc(S(=O)(=O)c2cn(Cc3ccccc3)c3cc(N4CCC(C)CC4)c(F)cc3c2=O)c1	/	/	-5	/
COc1ccc(NC(=O)COc2cccc(-n3cnnn3)c2)cc1Cl	3%	-5%	8	6.5µM*
CC[C@]12c3[nH]c4cc(CCC(=O)N(C)C)ccc4c3CCN1C(=O)[C@@H](CC(=O)NCCc1ccccn1)C[C@@H]2C(=O)N1CCN(C(=O)C2CC2)CC1	9%	19%	6	-2%
COc1ccc(OCC(=O)Nc2ccccc2N2CCCCC2)cc1	-17%	3.3µM*	-1	12µM*
COc1ccc(-n2c(C)cc(C3=NNC(=NC4CC4)SC3)c2C)cc1	-10%	9.2µM*	5	?
COc1cc(-c2cc(-c3ccc(O)cc3)nc(N)c2C#N)ccc1O	-2%	?	0	-12%
Cc1c(C)c2c(c(C)c1OC(=O)CCC(=O)O)CC[C@@](C)(CCC[C@H](C)CCC[C@H](C)CCCC(C)C)O2	/	8%	/	-1%
SMILES	uPA surface inh	MCF10A rereplic	Giardia kill	SW480 rereplic
CSc1ccc(C(=O)C2CCCN(C(=O)c3nonc3C)C2)cc1 (centres undefined)	10%	10%	38	6%
CCOc1ccc(N2C(=O)CC(Sc3nnnn3-c3ccccc3)C2=O)cc1 (centres undefined)	-5%	?	3	16µM*
Cc1ccc(OCc2nc(-c3ccccn3)no2)c(Br)c1	-13%	?	-8	-17%
O=C(CN1CCN(S(=O)(=O)/C=C/c2ccccc2)CC1)NCC(F)(F)F	-1%	-5%	-12	3%
CC(C)=CCc1c(O)ccc(C(=O)Cc2ccccc2)c1O	6%	21µM*	-3	4%
N#CC1C(=O)c2ccccc2C1c1ccccc1 (centres undefined)	-8%	15µM*	-20	18µM*
O=C(/C(N=Nc1cccc(C(F)(F)F)c1)=C(/O)c1cccs1)C(F)(F)F	3%	21µM*	2	-9%
CC(C)N=C(NC#N)SCc1ccccc1F	/	-18%	1	-1%
